# Experimental data taken from the supplement of paper PMC9694430.
# Counter-ions that a name gives are not always drawn.
# Columns and labels:
# Assay in all cases: thermal shift delta Tm vs DMSO control; higher = stronger stabilization (binding)
# Settings in all cases: 12.5 µM; protein concentration 2 µM
# [1] = test system: LOC_OS02G45750-cb003
# Outline: (§1)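 Purified, E. coli-expressed rice kinase domain constructs were tested by differential scanning fluorimetry in 96-well plates: 19.5 μl of 2 μM kinase in 100 mM potassium phosphate pH 7.5, 150 mM NaCl, 10% glycerol, 5 × SYPRO Orange, plus compound in DMSO. Fluorescence was read from 25°C to 95°C at 0.05°C/s. Melting temperatures came from Boltzmann fits, and the shift is the triplicate mean relative to protein with DMSO alone.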
# [2] = test system: LOC_OS02G54510-cb004
# Outline: as §1
# [3] = test system: LOC_OS03G04050-cb001
# Outline: as §1
# [4] = test system: LOC_OS03G12390-cb001
# Outline: as §1
# [5] = test system: LOC_OS03G27990-cb004
# Outline: as §1
# [6] = test system: LOC_OS03G50450-cb001
# Outline: as §1
# [7] = test system: LOC_OS03G50810-cb003
# Outline: as §1
# [8] = test system: LOC_OS04G35114-cb001
# Outline: as §1
# [9] = test system: T1, LOC_OS04G38480-cb003
# T1 sequence (whole entry): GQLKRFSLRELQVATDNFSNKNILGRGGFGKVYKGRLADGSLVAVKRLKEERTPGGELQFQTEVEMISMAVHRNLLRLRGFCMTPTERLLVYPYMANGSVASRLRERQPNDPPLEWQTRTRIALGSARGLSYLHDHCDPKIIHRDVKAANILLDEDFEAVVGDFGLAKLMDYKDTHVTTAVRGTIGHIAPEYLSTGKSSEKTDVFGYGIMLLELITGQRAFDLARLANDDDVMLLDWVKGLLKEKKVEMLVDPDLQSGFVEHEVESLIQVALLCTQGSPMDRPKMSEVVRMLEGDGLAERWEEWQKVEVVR
# Outline: as §1
# [10] = test system: T2, LOC_OS04G41100-cb001
# T2 sequence (whole entry): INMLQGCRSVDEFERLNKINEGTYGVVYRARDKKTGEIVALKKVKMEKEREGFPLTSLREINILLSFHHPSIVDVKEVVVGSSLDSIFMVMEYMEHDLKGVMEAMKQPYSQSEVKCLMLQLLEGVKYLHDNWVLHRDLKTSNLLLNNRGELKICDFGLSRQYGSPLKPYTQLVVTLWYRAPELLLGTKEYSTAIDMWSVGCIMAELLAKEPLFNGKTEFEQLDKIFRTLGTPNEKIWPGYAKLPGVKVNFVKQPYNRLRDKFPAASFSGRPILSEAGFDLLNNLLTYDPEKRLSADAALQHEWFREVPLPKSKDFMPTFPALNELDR
# Outline: as §1
Compound,thermal shift delta Tm [1] [°C],thermal shift delta Tm [2] [°C],thermal shift delta Tm [3] [°C],thermal shift delta Tm [4] [°C],thermal shift delta Tm [5] [°C],thermal shift delta Tm [6] [°C],thermal shift delta Tm [7] [°C],thermal shift delta Tm [8] [°C],thermal shift delta Tm [9] [°C],thermal shift delta Tm [10] [°C]
C=CC(=O)Nc1cccc(Sc2nc(Nc3ccc(N4CCN(C)CC4)cc3)ncc2Cl)c1,1.15,0.86,0.43,2.55,2.86,1.29,4.92,4.33,1.07,1.47
O=C(Nc1cccnc1)c1cc(-c2ccnc(F)c2)ccc1OCc1ccccc1,1.01,0.22,0.77,4.48,0.39,0.36,0.76,0.97,1.76,0.25
C[C@]1(O)C[C@@H](c2nc(-c3ccc4ccc(-c5ccccc5)nc4c3)c3c(N)nccn32)C1 [Linsitinib (OSI-906)],0.76,0.75,0.57,0.37,0.12,0.28,0.6,3.89,1.28,0.85
FC(F)(F)c1ccc(/C=C/c2nc(COc3ccc(CCCCn4ccnn4)cc3)co2)cc1 [Mubritinib (TAK 165)],0.54,0.1,0.37,0,0.51,0.76,0.3,0.27,0.25,0.36
COc1cc(Nc2c(C#N)cnc3cc(OCCCN4CCN(C)CC4)c(OC)cc23)c(Cl)cc1Cl [Bosutinib (SKI-606)],0.12,0.16,0.26,0.07,0.12,-0.11,-0.09,0.86,1.14,0.53
Cc1cc(Nc2cc(N3CCN(C)CC3)nc(/C=C/c3ccccc3)n2)n[nH]1,4.69,2.74,0.21,4.05,2.48,8.43,7.16,6.22,1.95,1.86
C[C@H](NC(=O)/C(C#N)=C/c1cccc(Br)n1)c1ccccc1,-0.81,-0.57,0.05,-2.64,-2.84,0.09,-1.35,-1.1,0.59,-0.11
Cc1cc(O)c2c(c1)C(=O)c1cccc(O)c1C2=O [Chrysophanic Acid],0.14,-1.28,-0.08,-1.54,0.02,0.03,-0.82,0.09,-1.19,0.06
O=C(O[C@@H]1Cc2c(O)cc(O)cc2O[C@@H]1c1cc(O)c(O)c(O)c1)c1cc(O)c(O)c(O)c1 [(-)-Epigallocatechin Gallate],-1.81,-0.12,0.68,-1.02,0.05,-0.27,-1.51,-2.2,2.43,1.15
O=c1c(-c2ccc(O)cc2)coc2cc(O)cc(O)c12 [Genistein],-0.47,-0.37,-0.01,1.8,0.92,0.14,0.36,-1.3,-1.76,-0.75
CC(C)(C)c1ccc(S(=O)(=O)/C=C/C#N)cc1,-0.34,1.26,0.18,-0.99,-0.83,0.05,-1.59,-1.78,1.74,-0.39
Oc1ccc(-c2nc(-c3ccc(F)cc3)c(-c3ccncc3)[nH]2)cc1,0.9,1.58,0.9,0.88,0.55,0.44,0.55,2.01,1.53,1.35
NC1(c2ccc(-c3nc4ccn5c(=O)[nH]nc5c4cc3-c3ccccc3)cc2)CCC1,-0.2,0.21,0.25,-0.32,0.81,0.2,-0.2,0.61,-0.22,0.57
CC(C)(C)c1cnc(CSc2cnc(NC(=O)C3CCNCC3)s2)o1,0.84,0.08,0.58,0.18,0.11,0.05,0.57,0.29,0.55,10.7
Cn1cnc(N)c2ncnc1-2 [3-Methyladenine (3-MA)],0.36,0.39,0.47,-0.25,0.15,0.39,0.4,0.91,1.15,0.12
CN(C)Cc1cccc(N=C(c2ccccc2)c2c(O)[nH]c3cc(C(=O)N(C)C)ccc23)c1,4.33,0.4,0.44,0.66,1.19,0.55,2.45,5.85,0.55,0.45
N#Cc1ccc2[nH]c(O)c(-c3ccc(CN4CCOCC4)cn3)c2c1,1.77,-0.01,0.4,2.43,0.48,0.53,1.1,1.83,-0.4,2.66
Cc1ccc(NC(=O)c2ccc(CN3CCN(C)CC3)cc2)cc1Nc1nccc(-c2cccnc2)n1 [Imatinib Mesylate (STI571)],0.55,0.16,0.17,0.88,-0.03,-0.05,0.09,0.75,0.34,0.59
O=C1NC(=O)/C(=C/c2cccc(C(F)(F)F)c2)S1,0.26,0.26,0.76,0.17,0.26,0.29,0.08,0.62,-0.19,0.43
